Each structure is given as a SMILES string. The whole screen tested about 310,000 compounds, of which about 14,000 (4.5%) showed an effect of 50% or more. Effects have a minus sign here. The list comes from a sample in which strong results are over-represented; it also holds similar structures and randomly drawn compounds.
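Further: peak tail current of the secondary pulse compared with the same well before compound.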

The target in the assay is human ether-à-go-go-related gene (hERG) potassium channel (human, UniProt Q12809). Put plainly: primary screen, population patch clamp on CHO cells stably expressing hERG; higher = less effect of the substance.
Sequence of human ether-à-go-go-related gene (hERG) potassium channel (Q12809 whole entry, looked up): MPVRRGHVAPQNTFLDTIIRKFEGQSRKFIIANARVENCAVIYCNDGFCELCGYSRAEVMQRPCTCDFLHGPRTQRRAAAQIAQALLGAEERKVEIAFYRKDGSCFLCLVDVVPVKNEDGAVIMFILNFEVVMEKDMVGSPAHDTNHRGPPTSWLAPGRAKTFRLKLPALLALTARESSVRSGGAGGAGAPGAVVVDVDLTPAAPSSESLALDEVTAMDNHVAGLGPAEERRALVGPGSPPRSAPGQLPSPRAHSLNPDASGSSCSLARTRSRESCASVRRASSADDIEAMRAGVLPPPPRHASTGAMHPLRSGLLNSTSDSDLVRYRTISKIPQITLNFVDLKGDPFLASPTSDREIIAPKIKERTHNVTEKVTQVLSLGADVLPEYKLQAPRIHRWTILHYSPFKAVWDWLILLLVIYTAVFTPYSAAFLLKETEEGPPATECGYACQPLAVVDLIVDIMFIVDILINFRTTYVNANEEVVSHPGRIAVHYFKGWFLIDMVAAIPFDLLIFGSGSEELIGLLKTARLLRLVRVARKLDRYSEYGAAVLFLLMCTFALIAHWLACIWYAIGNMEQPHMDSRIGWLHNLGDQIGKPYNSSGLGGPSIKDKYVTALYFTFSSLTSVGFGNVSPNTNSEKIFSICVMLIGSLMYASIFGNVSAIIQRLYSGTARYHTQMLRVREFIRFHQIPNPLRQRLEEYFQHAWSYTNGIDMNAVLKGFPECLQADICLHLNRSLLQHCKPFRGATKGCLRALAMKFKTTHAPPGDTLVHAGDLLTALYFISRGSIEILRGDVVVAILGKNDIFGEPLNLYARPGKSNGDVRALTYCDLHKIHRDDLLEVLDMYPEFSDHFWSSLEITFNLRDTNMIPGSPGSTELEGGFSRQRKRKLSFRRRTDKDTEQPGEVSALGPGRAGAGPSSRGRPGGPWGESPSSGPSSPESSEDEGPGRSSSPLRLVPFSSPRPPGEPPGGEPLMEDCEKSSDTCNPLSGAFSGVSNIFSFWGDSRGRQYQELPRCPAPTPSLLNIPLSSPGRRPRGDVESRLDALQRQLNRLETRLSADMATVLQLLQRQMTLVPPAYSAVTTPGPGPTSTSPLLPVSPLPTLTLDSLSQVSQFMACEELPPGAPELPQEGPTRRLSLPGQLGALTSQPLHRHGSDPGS
For the compound `CCCn1c(=O)c(C(=O)NNC(=O)c2cccc([N+](=O)[O-])c2)c(O)c2ccccc21`, the “hERG current change (%, negative = inhibition) at 10uM” value is -21.7%.

For `CSc1nnc(SCC(=O)N(C)c2c(N)n(Cc3ccccc3)c(=O)[nH]c2=O)s1`, the “hERG current change (%, negative = inhibition) at 10uM” value came out at 5.79%.

With `CC(C)Cc1ccc(CN2CCCC(NC(=O)c3cnc4ccccn4c3=O)C2)cc1` (centres unmarked), the “hERG current change (%, negative = inhibition) at 10uM” value is recorded as -71.8%.

On to `Cc1cc(C)cc(OCC(=O)O/N=C(\N)c2ccccc2Cl)c1`, for which the “hERG current change (%, negative = inhibition) at 10uM” value is given as -13.6%.

As for `O=C1/C(=N\S(=O)(=O)c2cccs2)C([n+]2ccc(CCCc3ccccc3)cc2)=C([O-])c2ccccc21`, the “hERG current change (%, negative = inhibition) at 10uM” value was -70.5%.

For the compound `CC1(C)Cc2c(cnn2-c2ccc(F)cc2)C(NC(=O)CCC(F)(F)F)C1` (centres unmarked), the “hERG current change (%, negative = inhibition) at 10uM” value is reported as -42.8%.

As to `CCn1cc(C2=NOC(C(=O)Nc3ccccc3C(=O)OC)C2)c(C)n1` (centres unmarked), the “hERG current change (%, negative = inhibition) at 10uM” value was -3.86%.

Consider `Cc1[nH]c2ccc(OC(F)(F)F)cc2c1CCNCc1ccc(Cl)cc1.O=C(O)C(=O)O`, for which the “hERG current change (%, negative = inhibition) at 10uM” value was -34.5%.

For the compound `Brc1cccc(CNCc2cccs2)c1`, the “hERG current change (%, negative = inhibition) at 10uM” value is given as -10.2%.

`CCn1c(SC)nnc1-c1nnc(SC)n1CC`: the “hERG current change (%, negative = inhibition) at 10uM” value is on record as -7.09%.

In the case of `CCc1ccccc1NC(=S)N(CCCN1CCN(C)CC1)Cc1cccs1`, the “hERG current change (%, negative = inhibition) at 10uM” value worked out at -46%.

Regarding `CCc1nnc(NC(=O)c2cc(S(=O)(=O)N(CC)CC)ccc2Cl)s1`, the “hERG current change (%, negative = inhibition) at 10uM” value is listed as -7.31%.

Consider `CCOC(=O)c1c(N)c2cc([N+](=O)[O-])cnc2n1C`, for which the “hERG current change (%, negative = inhibition) at 10uM” value is 17.3%.

As to `NNC(=O)c1ccc(COc2ccc([N+](=O)[O-])cc2)o1`, the “hERG current change (%, negative = inhibition) at 10uM” value was -23.1%.

Turning to `CCCC[C@@H]1C[C@H]1[C@@H](NC(=O)c1ccco1)c1ccc(Cl)cc1`, the “hERG current change (%, negative = inhibition) at 10uM” value is listed as -50.2%.

As for `CCN(Cc1ccncc1)C(=O)c1ccc(C)o1`, the “hERG current change (%, negative = inhibition) at 10uM” value was found to be -0.494%.

In the case of `Nc1nc(SCCO)[nH]c(=O)c1NC(=O)c1ccc(Br)o1`, the “hERG current change (%, negative = inhibition) at 10uM” value was 23.8%.

In the case of `O=C(c1ccc2c(c1)OCO2)C1CCCN(C(=O)Nc2ccc(F)cc2F)C1` (centres unmarked), the “hERG current change (%, negative = inhibition) at 10uM” value was -30%.

On to `Cc1ccc(OCCCC(=O)NCc2ccco2)c(C)c1`, for which the “hERG current change (%, negative = inhibition) at 10uM” value was 0.0372%.

`O=C(c1ccc([N+](=O)[O-])cc1)N1CCN(C2=NS(=O)(=O)c3ccccc32)CC1`: the “hERG current change (%, negative = inhibition) at 10uM” value is -46.2%.

For `COc1cc2nc(COc3ccc(C#N)cc3)n(CC#N)c(=O)c2cc1OC`, the “hERG current change (%, negative = inhibition) at 10uM” value is reported as -50.7%.

`Cc1c(C)c2ccc(O[C@@H]3O[C@H](CO)[C@@H](O)[C@H](O)[C@H]3O)c(C)c2oc1=O`: the “hERG current change (%, negative = inhibition) at 10uM” value is recorded as 11.7%.

Turning to `O=C(O)c1ccccc1N/N=C/c1cc(Br)cc(Br)c1O`, the “hERG current change (%, negative = inhibition) at 10uM” value is reported as 11.6%.

In the case of `Nc1nnc(SCC(=O)NCCOc2ccccc2)s1`, the “hERG current change (%, negative = inhibition) at 10uM” value is reported as 4.23%.

For `CCOC(=O)c1c(NC(C)=O)sc2c(OC)c(Br)ccc12`, the “hERG current change (%, negative = inhibition) at 10uM” value is recorded as 2.16%.

Consider `Cc1cc(C)cc(NC(=S)N2CCN(C(=O)c3ccco3)CC2)c1`, for which the “hERG current change (%, negative = inhibition) at 10uM” value was -0.347%.

Regarding `CC(=O)c1cccc(OCC(=O)N2CCN(c3ccc(C(F)(F)F)cn3)CC2)c1`, the “hERG current change (%, negative = inhibition) at 10uM” value turned out to be -16.3%.

Turning to `O=C1Nc2ccc(Br)cc2C12NNc1ccccc1O2` (centres unmarked), the “hERG current change (%, negative = inhibition) at 10uM” value is listed as 23.9%.

For `Cc1ccc(/C=C(\NC(=O)c2ccc(C)cc2)C(=O)NCCCn2ccnc2)cc1`, the “hERG current change (%, negative = inhibition) at 10uM” value is -84.9%.

Take `C/C(=C\c1ccccc1)CN1CCC(C(=O)N2CCCCC2)CC1.O=C(O)C(=O)O`: the “hERG current change (%, negative = inhibition) at 10uM” value was -47.5%.

Turning to `CCn1c(SCC(=O)NCc2ccc3c(c2)OCO3)nnc1-c1ccncc1`, the “hERG current change (%, negative = inhibition) at 10uM” value was 13%.

Consider `Cc1ccc(-c2nnc(N3CCN(CCO)CC3)c3ccccc23)cc1`, for which the “hERG current change (%, negative = inhibition) at 10uM” value is listed as -58.4%.

`Cc1cc(C(=O)Nc2ccc3[nH]ccc3c2)no1`: the “hERG current change (%, negative = inhibition) at 10uM” value is 6.46%.

As for `COc1ccc(-c2cc(NCCc3ccncc3)n3ncnc3n2)cc1`, the “hERG current change (%, negative = inhibition) at 10uM” value is listed as -55.8%.

Take `CC(=O)N(C)c1ccc(NC(=O)Nc2cccc3ccccc23)cc1`: the “hERG current change (%, negative = inhibition) at 10uM” value is given as -2.88%.

Take `CSC(=NC#N)N1CCN(c2ccccc2)CC1`: the “hERG current change (%, negative = inhibition) at 10uM” value is on record as -2.95%.

For `O=C(CSc1ccccc1)N1CCN(c2ccccn2)CC1`, the “hERG current change (%, negative = inhibition) at 10uM” value is -24.6%.

Take `CN(CC(=O)NCc1cccnc1)S(=O)(=O)c1ccc(F)cc1`: the “hERG current change (%, negative = inhibition) at 10uM” value is listed as 21.3%.

For the compound `CC1CCCN(CC(=O)N2c3ccccc3Sc3ccccc32)C1` (centres unmarked), the “hERG current change (%, negative = inhibition) at 10uM” value is reported as 1.98%.

Take `COc1cc(OC)c2ccc(=O)oc2c1C(CCN1CCCC(C)C1)c1ccc2c(c1)OCO2` (centres unmarked): the “hERG current change (%, negative = inhibition) at 10uM” value is recorded as -61%.

As to `COc1ccc(C(=O)ON=C2CCN(C)CC2)cc1.Cl`, the “hERG current change (%, negative = inhibition) at 10uM” value is reported as 12.8%.

As for `Cc1ccc(S(=O)(=O)Cc2ccc(C(=O)N3CCCCCC3)o2)cc1`, the “hERG current change (%, negative = inhibition) at 10uM” value is -15.4%.

As for `O=C1CCC(C(=O)N2CCN(c3ccccc3)CC2)CN1CC1CCCCC1` (centres unmarked), the “hERG current change (%, negative = inhibition) at 10uM” value was -27.5%.

In the case of `COc1ccccc1C1CC(c2ccc(Cl)cc2)Nc2ncnn21` (centres unmarked), the “hERG current change (%, negative = inhibition) at 10uM” value was -44.8%.

Regarding `COc1ccc(C2c3[nH]c4ccccc4c3CCN2CCCn2cccn2)c(F)c1` (centres unmarked), the “hERG current change (%, negative = inhibition) at 10uM” value is on record as -3.85%.

As for `Cc1nn(-c2cc(N3CCNCC3)ccc2[N+](=O)[O-])c(=O)c2ccccc12`, the “hERG current change (%, negative = inhibition) at 10uM” value is -11.4%.

Consider `C/C=C(\C)CN1CCC(Oc2cc(C(=O)NC3CC3)ccc2OC)CC1`, for which the “hERG current change (%, negative = inhibition) at 10uM” value is on record as -64.5%.

Take `O=C(COc1ccc(F)cc1)N(Cc1ccc(Cl)cc1)C1CCS(=O)(=O)C1` (centres unmarked): the “hERG current change (%, negative = inhibition) at 10uM” value was -38.7%.

As to `CC(C)OC(=O)CSc1nnc(-c2ccc(Cl)cc2Cl)o1`, the “hERG current change (%, negative = inhibition) at 10uM” value was found to be -7.24%.

With `Cn1c(=O)[nH]c(=O)c2c1nc(SCCN1CCCCC1)n2CCCc1ccccc1`, the “hERG current change (%, negative = inhibition) at 10uM” value was -69%.

Consider `O=C(CN1CCC(c2nc3ccccc3[nH]2)CC1)Nc1ccc2c(c1)OCO2`, for which the “hERG current change (%, negative = inhibition) at 10uM” value is listed as -53.1%.

As to `Oc1cccc(-n2nnnc2SCc2ccccc2F)c1`, the “hERG current change (%, negative = inhibition) at 10uM” value was 7.33%.

As to `COc1ccc(/C=C/C(=O)NC(=S)NN2CCCCC2c2cccnc2)cc1` (centres unmarked), the “hERG current change (%, negative = inhibition) at 10uM” value is given as -26.9%.

Turning to `Cn1cccc1-c1nc2ccc(NC(=O)c3cccs3)cc2[nH]1`, the “hERG current change (%, negative = inhibition) at 10uM” value is recorded as -53.3%.

As for `CCOc1ccc2nc(NCCNC(=O)CC)c(C#N)cc2c1`, the “hERG current change (%, negative = inhibition) at 10uM” value is listed as -12%.

As for `Cc1ccc2nc(SCC(=O)N3CCC(Cc4ccccc4)CC3)nc(=O)n2c1`, the “hERG current change (%, negative = inhibition) at 10uM” value is reported as -65%.

On to `C/C(=N/NS(=O)(=O)c1ccc(C)cc1C)c1ccc2c(c1)OCO2`, for which the “hERG current change (%, negative = inhibition) at 10uM” value is recorded as -2.58%.

As to `CCCNS(=O)(=O)c1ccc(OCC(=O)N2CCN(Cc3ccc4c(c3)OCO4)CC2)c(C)c1`, the “hERG current change (%, negative = inhibition) at 10uM” value was -61.6%.

Turning to `O=C(NCC1CCCN(C(=O)c2cccnc2)C1)c1ccc(-c2ccccc2)cc1` (centres unmarked), the “hERG current change (%, negative = inhibition) at 10uM” value is -26.8%.
